In PubChem BioAssay:
Calls of active or inactive are those of the source.

Legend:
[1] = test system: Plasmodium falciparum Sir2 (PF13_0152, Sir2A); assay: pfSir2 binders on small-molecule microarrays, primary screen, biochemical, small-molecule microarray, 635 nm fluorescence (AID 1098); settings: small-molecule microarray binding, fluorescence 635 nm; higher = more signal;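 also: score merges spot fluorescence intensity with its signal-to-noise ratio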
[2] = small-molecule microarray binders of probe aDKK1, primary screen, biochemical, biotinylated probe, 635/667 nm fluorescence (AID 1099); settings: higher = more signal;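 also: score merges 667nm spot fluorescence with signal to noise across triplicate slides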
[3] = small-molecule microarray binders of probe aCHRDL2, primary screen, biochemical, biotinylated probe, 635/667 nm fluorescence (AID 1100); settings: higher = more signal
[4] = splicing luciferase reporter signal modulators, primary screen, spliceosome inhibition project, cell-based, HEK293, splice +/- reporter (AID 1101); settings: luminescence, 24 h, higher = more signal, called active from +8 up or from −8 down;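 also: HEK293 cells carrying a splicing-competent luciferase reporter gene; test concentration not given here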
[5] = target: Fibroblast growth factor 10 (Homo sapiens) (UniProt O15520); assay: FGF10 binders on small-molecule microarrays, primary screen, biochemical, small-molecule microarray, 635 nm fluorescence (AID 1102); settings: FGF10 binding, fluorescence 635 nm, higher = more signal
[6] = test system: glycogen synthase kinase-3 (GSK3A per assay name; protocol says GSK3B); assay: GSK3 binders on small-molecule microarrays, primary screen, biochemical, small-molecule microarray, 635 nm fluorescence, GSK3A (AID 1103); settings: small-molecule microarray binding, fluorescence 635 nm; higher = more signal; also: the record names both GSK3A and GSK3B
[7] = target: Epidermal growth factor receptor (Homo sapiens) (UniProt P00533); assay: EGFR binders on small-molecule microarrays, primary screen, biochemical, small-molecule microarray, 635 nm fluorescence (AID 1104); settings: EGFR binding, higher = more signal;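 also: score merges 667 nm emission intensity with spot signal to noise over triplicate slides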
[8] = target: Follistatin-related protein 3 (Homo sapiens) (UniProt O95633); assay: FSTL3 binders on small-molecule microarrays, primary screen, biochemical, small-molecule microarray, 635 nm fluorescence (AID 1105); settings: FSTL3 binding, higher = more signal;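 also: score merges emission near 667 nm and signal to noise per printed spot across three slides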
[9] = target: Dickkopf-related protein 1 (Homo sapiens) (UniProt O94907); assay: DKK1 binders on small-molecule microarrays, primary screen, biochemical, small-molecule microarray, 635 nm fluorescence scan (AID 1106); settings: DKK1 binding, higher = more signal;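 also: score merges emission near 667 nm with signal to noise over three replicate slides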
[10] = test system: Inhibin beta A chain (activin A); assay: INHBA (activin A) binders on microarrays, primary screen, biochemical, small-molecule microarray, 635 nm fluorescence scan (AID 1107); settings: small-molecule microarray binding, higher = more signal;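 also: mouse activin A protein probed at 4.33 µg/mL on printed slides; score merges bound-protein fluorescence near 667 nm with spot signal-to-noise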
[11] = test system: Human papillomavirus type 1a protein E7 (residues 44-93); assay: HPV1a E7 fragment binders on microarrays, primary screen, biochemical, small-molecule microarray, residues 44-93, 635 nm fluorescence (AID 1108); settings: small-molecule microarray binding, fluorescence 635 nm; higher = more signal;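 also: E7 fragment applied at 1 µg/mL in TBST for 1 h at 4 C; score combines spot fluorescence with its signal to noise ratio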
[12] = modulators of HCV replicon luciferase signal, primary screen, HCV replication inhibitor project, Huh7 cells, luciferase reporter (AID 1109); settings: 48 h, higher = more signal;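 also: huh7 hepatoma cells harbouring a luciferase neomycin HCV replicon reporter; luciferase luminescence as measure of HCV replicon replication; test concentration not given here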
[13] = target: Left-right determination factor 2 (Homo sapiens) (UniProt O00292); assay: LEFTY2 binders on small-molecule microarrays, primary screen, biochemical, small-molecule microarray, 635 nm fluorescence scan (AID 1110); settings: LEFTY2 binding, higher = more signal
[14] = target: Calmodulin-1 (Homo sapiens) (UniProt P0DP23); assay: CALM1 binders on microarrays, EGTA buffer, profiling panel, biochemical, small-molecule microarray, Cy5-labelled CALM1 (AID 1111); settings: Cy5-CALM1 binding fluorescence, higher = more signal;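 also: labelled calmodulin applied in Tris saline Tween buffer holding calcium plus EGTA and DTT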
[15] = target: Calmodulin-1 (Homo sapiens) (UniProt P0DP23); assay: calcium-bound CALM1 binders on microarrays, profiling panel, artefact control for SMM control-protein annotation, biochemical, small-molecule microarray, Cy5-labelled CALM1, plus calcium (AID 1112); settings: Cy5-CALM1 binding fluorescence, higher = more signal;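 also: score merges spot fluorescence with signal to noise from triplicate slides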
[16] = small-molecule microarray binders of probe aWnt5a, primary screen, biochemical, biotinylated probe, 635/667 nm fluorescence (AID 1113); settings: higher = more signal;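 also: score merges 667 nm fluorescence intensity with signal-to-noise per printed feature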
[17] = small-molecule microarray binders of probe aShh, primary screen, biochemical, biotinylated probe, 635/667 nm fluorescence (AID 1114); settings: higher = more signal;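 also: probe is biotin-labelled aShh protein from a stem cell growth factor screen; measures binding of labelled protein to compounds printed on the slide; score merges feature fluorescence at 667 nm with signal-to-noise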
[18] = small-molecule microarray binders of probe aNog, primary screen, biochemical, biotinylated probe, 635/667 nm fluorescence (AID 1115); settings: higher = more signal;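 also: probe is biotinylated aNog protein used at 0.15 µg/mL for 1 h at 4 C; z-score combines 667 nm fluorescence of each spot with its signal to noise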
[19] = target: Torsin-1A-interacting protein 1 (Homo sapiens) (UniProt Q5JTV8); assay: LAP1 binders from COS7 cell lysate, primary screen, small-molecule microarray, 635/667 nm fluorescence (AID 1116); settings: COS7-hLAP1 lysate binding, 635 nm fluorescence, higher = more signal
[20] = target: Alpha-bungarotoxin (Bungarus multicinctus) (UniProt P60615); assay: alpha-bungarotoxin binders on microarray, profiling panel, artefact control for SMM control protein annotation, biochemical, small-molecule microarray, Alexa647 label, 635/667 nm fluorescence (AID 1117); settings: alpha-BTX-A647 binding fluorescence, higher = more signal
Alpha-bungarotoxin (Bungarus multicinctus), sequence (P60615 whole entry, looked up): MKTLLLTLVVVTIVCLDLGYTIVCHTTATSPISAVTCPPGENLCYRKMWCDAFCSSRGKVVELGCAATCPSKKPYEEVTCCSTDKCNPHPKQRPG

Torsin-1A-interacting protein 1 (Homo sapiens), sequence (Q5JTV8 whole entry, looked up): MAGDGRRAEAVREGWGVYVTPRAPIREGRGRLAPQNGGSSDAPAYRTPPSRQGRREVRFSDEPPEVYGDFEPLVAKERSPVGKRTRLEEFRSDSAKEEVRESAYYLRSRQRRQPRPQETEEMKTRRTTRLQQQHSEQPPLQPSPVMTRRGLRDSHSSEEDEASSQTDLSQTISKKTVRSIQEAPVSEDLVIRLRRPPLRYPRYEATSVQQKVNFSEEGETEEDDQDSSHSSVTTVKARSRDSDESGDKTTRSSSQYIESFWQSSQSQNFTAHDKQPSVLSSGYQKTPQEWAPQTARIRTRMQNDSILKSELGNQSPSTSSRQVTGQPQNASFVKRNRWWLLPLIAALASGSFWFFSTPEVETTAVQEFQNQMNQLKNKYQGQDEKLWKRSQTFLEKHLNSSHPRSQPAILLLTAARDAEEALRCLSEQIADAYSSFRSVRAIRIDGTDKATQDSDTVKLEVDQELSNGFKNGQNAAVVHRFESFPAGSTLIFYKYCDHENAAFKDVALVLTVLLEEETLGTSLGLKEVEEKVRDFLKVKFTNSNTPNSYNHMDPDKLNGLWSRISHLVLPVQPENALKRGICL
Epidermal growth factor receptor (Homo sapiens), sequence (P00533 whole entry, looked up): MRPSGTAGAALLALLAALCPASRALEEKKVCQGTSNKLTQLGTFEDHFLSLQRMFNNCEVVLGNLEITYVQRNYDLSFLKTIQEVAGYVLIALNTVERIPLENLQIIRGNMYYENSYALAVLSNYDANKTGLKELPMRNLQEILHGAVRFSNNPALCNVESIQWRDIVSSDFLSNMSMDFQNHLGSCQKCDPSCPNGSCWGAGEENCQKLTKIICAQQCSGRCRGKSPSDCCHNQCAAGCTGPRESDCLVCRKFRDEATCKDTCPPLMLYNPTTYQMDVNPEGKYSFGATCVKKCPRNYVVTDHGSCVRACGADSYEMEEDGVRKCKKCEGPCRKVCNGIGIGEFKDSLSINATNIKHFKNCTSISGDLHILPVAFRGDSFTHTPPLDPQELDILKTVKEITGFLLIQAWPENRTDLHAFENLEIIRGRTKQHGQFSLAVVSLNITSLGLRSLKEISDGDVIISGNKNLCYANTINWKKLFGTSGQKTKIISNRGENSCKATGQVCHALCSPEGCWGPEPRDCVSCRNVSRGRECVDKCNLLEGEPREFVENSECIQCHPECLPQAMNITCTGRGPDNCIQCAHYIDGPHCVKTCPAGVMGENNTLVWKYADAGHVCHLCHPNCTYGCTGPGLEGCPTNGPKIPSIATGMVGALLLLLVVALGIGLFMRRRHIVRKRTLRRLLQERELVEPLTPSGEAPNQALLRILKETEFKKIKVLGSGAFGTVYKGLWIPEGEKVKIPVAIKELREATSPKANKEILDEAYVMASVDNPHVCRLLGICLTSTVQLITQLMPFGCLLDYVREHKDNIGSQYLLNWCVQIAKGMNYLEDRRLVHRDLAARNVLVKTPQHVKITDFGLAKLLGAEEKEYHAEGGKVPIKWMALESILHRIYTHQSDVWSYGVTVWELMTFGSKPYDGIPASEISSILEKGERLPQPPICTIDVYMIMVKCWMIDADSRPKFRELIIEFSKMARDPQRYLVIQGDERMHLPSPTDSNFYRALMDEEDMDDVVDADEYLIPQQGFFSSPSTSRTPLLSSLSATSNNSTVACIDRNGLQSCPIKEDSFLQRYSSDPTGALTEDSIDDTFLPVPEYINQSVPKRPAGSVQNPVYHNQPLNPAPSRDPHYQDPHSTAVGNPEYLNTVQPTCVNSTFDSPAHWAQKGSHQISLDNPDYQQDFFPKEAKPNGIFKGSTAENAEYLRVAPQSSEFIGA
Follistatin-related protein 3 (Homo sapiens), sequence (O95633 whole entry, looked up): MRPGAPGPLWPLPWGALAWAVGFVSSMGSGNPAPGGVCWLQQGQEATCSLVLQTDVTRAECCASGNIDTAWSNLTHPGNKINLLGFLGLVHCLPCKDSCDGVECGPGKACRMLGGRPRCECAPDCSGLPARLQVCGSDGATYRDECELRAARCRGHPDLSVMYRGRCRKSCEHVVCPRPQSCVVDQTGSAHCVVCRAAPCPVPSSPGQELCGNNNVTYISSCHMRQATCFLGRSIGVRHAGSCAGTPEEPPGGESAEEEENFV
Left-right determination factor 2 (Homo sapiens), sequence (O00292 whole entry, looked up): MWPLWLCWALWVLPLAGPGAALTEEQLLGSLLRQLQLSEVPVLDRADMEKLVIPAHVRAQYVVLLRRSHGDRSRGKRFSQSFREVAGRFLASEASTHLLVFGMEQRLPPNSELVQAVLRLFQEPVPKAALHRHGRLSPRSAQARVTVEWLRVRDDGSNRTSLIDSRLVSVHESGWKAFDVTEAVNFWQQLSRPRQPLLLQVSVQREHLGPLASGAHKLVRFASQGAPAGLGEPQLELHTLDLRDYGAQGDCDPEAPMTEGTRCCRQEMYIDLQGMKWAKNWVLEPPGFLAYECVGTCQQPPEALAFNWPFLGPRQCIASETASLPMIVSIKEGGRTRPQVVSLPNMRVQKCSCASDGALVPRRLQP
Fibroblast growth factor 10 (Homo sapiens), sequence (O15520 whole entry, looked up): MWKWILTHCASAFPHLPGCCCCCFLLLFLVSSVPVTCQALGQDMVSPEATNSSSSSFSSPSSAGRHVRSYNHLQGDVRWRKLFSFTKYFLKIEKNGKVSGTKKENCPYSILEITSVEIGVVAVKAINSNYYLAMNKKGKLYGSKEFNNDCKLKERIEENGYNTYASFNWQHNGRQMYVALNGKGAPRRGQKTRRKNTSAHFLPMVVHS
Dickkopf-related protein 1 (Homo sapiens), sequence (O94907 whole entry, looked up): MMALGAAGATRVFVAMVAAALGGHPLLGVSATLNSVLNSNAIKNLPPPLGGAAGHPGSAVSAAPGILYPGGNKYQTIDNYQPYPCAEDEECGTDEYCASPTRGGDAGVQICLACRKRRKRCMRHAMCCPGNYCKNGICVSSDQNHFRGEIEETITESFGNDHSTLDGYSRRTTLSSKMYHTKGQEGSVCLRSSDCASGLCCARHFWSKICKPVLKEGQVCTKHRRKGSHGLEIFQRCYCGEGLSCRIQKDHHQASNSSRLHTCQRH

SMILES | composite z-score [1] | composite z-score [2] | composite z-score [3] | z-score [4] | composite z-score [5] | composite z-score [6] | composite z-score [7] | composite z-score [8] | composite z-score [9] | composite z-score [10] | composite z-score [11] | z-score [12] | composite z-score [13] | composite z-score [14] | composite z-score [15] | composite z-score [16] | composite z-score [17] | composite z-score [18] | composite z-score [19] | composite z-score [20]
C[C@@H]1C=CCC(=O)OC[C@H](C)C(=O)N[C@@H](C)C(=O)OC1 | 0.57 | -0.242 | -0.791 | -0.586 (inactive) | 0.336 | 0.252 | 0.282 | 0.413 | 0.814 | -0.658 | -0.0639 | -0.512 | 0.409 | -0.556 | -0.897 | -0.0721 | 0.178 | -0.141 | 0.789 | -0.194
CCOC(=O)C[C@H]1[C@H](OC(=O)c2cc3ccccc3oc2=O)[C@@H](NC(=O)c2ccc3ccccc3n2)c2cc(OCCCO)ccc2N1C(=O)c1ccccc1 | 0.564 | 0.414 | -0.0652 | -0.38 (inactive) | 1.4 | 0.439 | 0.344 | 0.948 | 1.04 | 0.513 | 0.15 | -1.4 | 0.473 | 0.218 | 0.179 | 0.0374 | -0.138 | 0.108 | 1.12 | 0.593
CCOC(=O)NN=C1C[C@@H](O)[C@@H](O)[C@@H]2[C@@H]3C(=O)N(C(C)(C)C)C(=O)[C@@H]3CC[C@@H]12 | -0.241 | 0.166 | 0.599 | 0.172 (inactive) | 0.34 | -1.09 | 0.43 | -1 | -0.567 | -2.83 | -0.772 | -0.529 | 0.45 | -0.671 | -1.54 | -0.278 | -0.75 | 0.154 | -0.48 | -0.772
C[C@H]1CC[C@@H](C(=O)O)N[C@@H]1c1ccc(C#CCN(C)C)cc1 | 0.785 | -0.275 | -0.337 | -0.248 (inactive) | 0.425 | 0.429 | 0.44 | 0.481 | 0.33 | 0.222 | -1.64 | 0.848 | 0.793 | -0.263 | -0.51 | -0.152 | 0.148 | -0.126 | 0.109 | 0.783
C#C[C@@H](CC)O[Si](C#Cc1ccc(Oc2ccccc2)cc1)(C(C)C)C(C)C | 0.301 | -0.137 | -0.225 | -1.17 (inactive) | 0.706 | 0.777 | 0.185 | 0.773 | 0.125 | 0.0324 | 1.1 | -0.715 | 0.341 | -0.0885 | -0.657 | -0.0963 | -0.0533 | -0.254 | 0.368 | 0.0826
CC(=O)OC[C@H]1O[C@H](CCON=C[C@@H](C)[C@H](OCc2ccccc2)C(C)C)C=C[C@@H]1OC(C)=O | 0.343 | -0.36 | -0.743 | 0.244 (inactive) | 0.2 | 0.608 | 0.365 | 0.274 | 0.564 | -0.0819 | 0.837 | -0.461 | 0.646 | -0.501 | -0.911 | 0.0181 | -0.214 | -0.215 | 0.619 | 0.13
CO[C@H]1COC(=O)[C@@H]2CCCN2C(=O)CC=C[C@@H](C)[C@H](OC)COC(=O)CC=C[C@@H]1C | 0.401 | -0.569 | -1.28 | -0.555 (inactive) | 1.09 | 1.06 | 1.64 | 1.47 | 1.63 | 1.5 | 0.589 | 1.34 | 1.47 | -2.29 | -2.06 | -0.117 | -0.0904 | -0.156 | -0.298 | -0.394
CC(C)(C)N1CC=CC23O[C@@H]4C=CCCOC(=O)C4[C@H]2C(=O)N(CCCCCO)[C@@H]3C1=O (stereo not given in full) | 1.87 | -0.399 | 0.0199 | 0.164 (inactive) | -0.0123 | 0.126 | -0.0688 | -0.361 | -0.236 | 0.773 | 0.433 | 0.651 | -0.316 | -0.582 | -0.839 | -0.0327 | 0.0796 | -0.206 | 2.15 | -0.949
CC(=O)OC[C@H]1O[C@H](CC=NOC[C@@H](C)[C@H](OCc2ccccc2)C(C)C)C=C[C@@H]1OC(C)=O | -0.15 | -0.262 | -0.478 | 0.955 (inactive) | -0.17 | 0.1 | 0.0284 | 0.523 | 0.169 | -0.0543 | 0.16 | -0.854 | 0.455 | -0.47 | -0.499 | 0.0437 | -0.186 | -0.526 | -0.698 | -0.164
CC(C)[C@H](NC(=O)OC(C)(C)C)[C@@H](O)CC(=O)OC(C)(C)C | -1.02 | -0.298 | -0.215 | -0.566 (inactive) | -0.658 | -1.38 | -0.664 | -0.746 | -0.327 | 0.0055 | -2.46 | -0.59 | -0.428 | -0.32 | -0.275 | -0.0977 | -0.147 | -0.241 | -0.68 | -0.232
COc1ccc(OC[C@H]2Cc3c(-c4ccccc4)nc4c(c3CO2)CN(CCOc2ccccc2)CC4)cc1 | 1.07 | 0.521 | -0.233 | -1.47 (inactive) | 0.883 | 0.94 | 0.487 | 1.03 | 0.85 | 0.726 | 1.22 | -1.77 | 0.722 | 0.59 | -0.243 | -0.0399 | 0.0815 | 0.0637 | 0.423 | 1.13
